Entries with a potency or affinity are not part of this list. Values without a mark were called inactive.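 The calls were made as follows: active = cell killing, meaning signal decrease, with fitted half-maximal dose at or below ten times the top valid tested dose; inconclusive = poor fit, or flat curve with 30 to 70% signal loss; inactive = the rest.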
test: ATP-based viability loss in HeLa cells – cell-based, CellTiter-Glo luminescence, cherry-pick samples, cytotoxicity control for MITF activator project, dose response (AID 540259); conditions: 24 h; series mostly up to 35 µM; activity change, negative = cytotoxicity: at the top concentration;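 also: 0% = DMSO neutral control and -100% = mitoxantrone positive control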

| SMILES | activity change, negative = cytotoxicity |
| --- | --- |
| Cc1ccc(Nc2nnc(-c3ccccc3N)o2)cc1C | -1.3% |
| COc1ccc2cc(C(=O)NCCc3ccccc3)[nH]c2c1 | 8.17% |
| C#CCSc1nnc(-c2ccc(O)cc2)o1 | 13.9% |
| Cc1nnc(NC(=O)c2ccc(N3CCCC3=O)cc2)s1 | 6.95% |
| CCCc1cc(C(=O)Nc2ccc(C(=O)OC)cc2)cs1 | -6.83% |
| Nc1ncccc1OCc1ccc(Br)cc1 | -6.3% |
| CCC(C)NC(=O)c1cn(-c2cccc(C)n2)cn1 (configuration not stated) | 17.8% |
| O=C(Nc1ccc2ccccc2c1)c1cc(F)c(F)cc1Cl | -2.11% |
| CC(C)CNC(=O)C1CCN(Cc2ccc(OCc3ccccc3)cc2)CC1 | -2.62% |
| CC1CCc2nc(NC(=O)Cc3cccs3)sc2C1 (configuration not stated) | 4.91% |
| c1ccc(CSCc2nc3ccccc3[nH]2)cc1 | 11.5% |
| Cc1ccc(C2=NN(S(C)(=O)=O)C(c3cccs3)C2)cc1 (configuration not stated) | -4.21% |
| CCn1c(C(=O)NC2CCC(C)CC2)cc2sccc21 (configuration not stated) | -2.55% |
| CCN(CC)C(=O)c1cc(-c2ccc(Br)cc2)on1 | 1.25% |
| CC(=O)c1cnc2c(-c3cccc(Br)c3)cnn2c1C | -3.45% |
| c1csc(CSc2nc3ccccc3s2)c1 | -1.49% |
| COC(=O)Cn1c(=NC(=O)c2ccc(Cl)s2)sc2cc(C)ccc21 | -6.41% |
| c1csc(-c2nc(N3CCCCC3)no2)c1 | -0.703% |
| COC(=O)Cc1ccc(OCc2ccc(Cl)nc2)cc1 | 2.94% |

| SMILES | activity change, negative = cytotoxicity |
| --- | --- |
| CNC(=O)C(=O)Nc1nc(C23CC4CC(CC(C4)C2)C3)cs1 | 1.59% |
| Cc1cc(C)c(NN=c2c(=O)c3ccccc3c2=O)c(C)c1 | 4.61% |
| COc1ccc2oc(=O)c(C(=O)N3CCN(c4ccccc4C)CC3)cc2c1 | 6.89% |
| CCc1ccc2[nH]c3nc(C)cc(C)c3c(=O)c2c1 | -2.28% |
| COc1ccc(NC(=O)CCCn2c(=O)oc3ccccc32)cc1Cl | 6.66% |
| O=C(Nc1ccccc1)N1CCC(c2ccccc2)C1 (configuration not stated) | -0.372% |
| O=C(O)c1ccc(-c2nc(-c3ccc(Cl)cc3)cs2)cc1 | -7.11% |
| CCc1nnc(NS(=O)(=O)c2ccc(NC(=O)c3cccc(Cl)c3)cc2)s1 | 12.2% |
| Cc1ccc(NC(=O)N2CCc3ccccc3C2)cc1C | 9.08% |
| O=C(O)c1ccc(/C=C/c2ccc3cccc(O)c3n2)cc1 | 6.91% |
| O=C(Nc1ccc2oc(-c3ccccc3)nc2c1)c1cccnc1 | 5.53% |
| CCc1ccc(OC(=O)Nc2ccccc2)cc1 | 11.3% |
| CN1C(=O)C2C=CC1C1C(=O)N(c3ccccc3)C(=O)C21 (configuration not stated) | 15.4% |
| O=C(Nc1ccc(C(F)(F)F)cc1)c1ccccc1 | 9.08% |
| CCc1ccc(C(=O)N/N=C(\C)c2cccnc2)s1 | 8.45% |
| O=C(NC1CCCCCC1)c1cc2c(=O)n3ccccc3nc2s1 | -0.59% |
| CCN1CCN(c2cc3c(nn2)Oc2ccccc2N3C)CC1 | 10.1% |
| C=CCSc1nncn1/N=C/c1ccc(OC)cc1 | 11.5% |

Source: PubChem BioAssay AID540259 (Broad Institute, 2011)
